Seven compounds from PubChem BioAssay (Tox21) can be followed below.

Assay [1] can be described thus: Nuclear factor erythroid 2-related factor 2/antioxidant responsive element (Nrf2/ARE) small molecule agonists: qHTS cell viability counter screen in human keratinocytes (AID 1919968; active = well fitted curve in the direction sought with a large enough effect in the repeat runs; an effect the other way counts as inactive or inconclusive; also: nearly all actives have a fitted effect of over 55% in size). In outline:
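KeratinoSens HaCaT cells, 1,500/well, preincubated 5 h, then exposed to compounds in DMSO for 23 h at 37 C/5% CO2. Viability read as CellTiter-Fluor fluorescence after 1 h, in the same wells as the ARE-luciferase read.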
In general terms: Quantitative high-throughput screening tests each substance at several concentrations.

Assay [2] can be described thus: Nuclear factor erythroid 2-related factor 2/antioxidant responsive element (Nrf2/ARE) small molecule agonists: luciferase reporter gene qHTS assay in human keratinocytes (AID 1919969). Also: nearly all actives have a fitted effect of over 35% in size. Also: potency is read from the fitted curve at half-maximal effect.
Assay [3] has as its target Gonadotropin-releasing hormone receptor (Homo sapiens) (UniProt P30968). The assay is described as follows: Human gonadotropin-releasing hormone receptor (GnRHR) small molecule agonists, calcium flux assay in GnRHR-HEK293 cells (AID 1920063). Also: nearly all actives have a fitted effect of over 35% in size. A digest of the protocol:
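HEK293 cells stably expressing human GnRHR were dye-loaded for 1 h at 37 C. Compound was added in agonist mode and fluorescence (Ex/Em 480/540) recorded kinetically for 3 min. Fifteen concentrations, triplicates.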
A general note: A change in cytosolic calcium serves as a functional read-out for many receptors and channels.

For assay [4], the target named is KiSS-1 receptor (Homo sapiens) (UniProt Q969F8). The assay is described as follows: Human kisspeptin (KISS1R) small molecule agonists, calcium flux assay in KISS1R-HEK293 cells (AID 1920064; active = well fitted curve in the direction sought with a large enough effect in the repeat runs; an effect the other way counts as inactive or inconclusive). In outline: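 HEK293 cells stably expressing human KISS1R were loaded with calcium dye for 1 h at 37 C, then given compound; fluorescence (Ex/Em 480/540) was read kinetically for 3 min. Fifteen concentrations, triplicate.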
Sequence of KiSS-1 receptor (Homo sapiens) (Q969F8 whole entry, looked up): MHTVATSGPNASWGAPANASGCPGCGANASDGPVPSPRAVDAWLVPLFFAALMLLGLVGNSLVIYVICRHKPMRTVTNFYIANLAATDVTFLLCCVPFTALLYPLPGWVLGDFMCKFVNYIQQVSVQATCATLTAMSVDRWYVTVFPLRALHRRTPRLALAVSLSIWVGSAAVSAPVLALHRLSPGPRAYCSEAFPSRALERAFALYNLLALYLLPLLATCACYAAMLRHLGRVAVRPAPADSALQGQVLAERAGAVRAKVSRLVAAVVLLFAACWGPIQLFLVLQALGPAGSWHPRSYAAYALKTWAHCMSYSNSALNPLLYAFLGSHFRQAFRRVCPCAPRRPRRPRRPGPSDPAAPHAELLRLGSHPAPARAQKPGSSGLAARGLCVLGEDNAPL

Assay [5] is described as follows: G protein-coupled receptor (GPCR) small molecule agonists, calcium flux assay: HEK293 wild type cell line counter screen (AID 1920065). A digest of the protocol: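 Wild-type HEK293 cells plated 18 h, loaded with calcium dye 1 h at 37 C, then compounds added in agonist mode (ATP as positive control). Kinetic fluorescence Ex/Em 480/540 recorded 3 min at 1 sec intervals; 15 concentrations, triplicate.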

The nature of assay [6]: p53 small molecule agonists, cell-based qHTS assay with human liver microsomes (AID 1963577).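 Also: p53 response element beta-lactamase reporter cells with liver microsomes plus NADPH.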 In outline:
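16 h, 37 C exposure of p53RE-bla cells to compounds with human liver microsomes and NADPH (0.5 mg/mL final each); detection via LiveBLAzer mixture, 2 h dark at room temperature.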

Assay [7] can be described thus: p53 small molecule agonists, cell-based qHTS assay with rat liver microsomes (AID 1963578). In outline:
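With rat liver microsomes and NADPH present (0.5 mg/mL final each), p53RE-bla cells are treated with compound for 16 h at 37 C. LiveBLAzer detection mixture is then applied for 2 h at room temperature in the dark.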

A short description of assay [8]: p53 small molecule agonists, cell-based qHTS assay with human liver microsomes: qHTS cell viability counter screen (AID 1963579). Also: nearly all actives have a fitted effect of over 45% in size. In outline: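 In this multiplexed counter screen, the reporter plates were subsequently treated with CellTiter-Glo so that cell viability, reflected by luminescence, could be recorded for p53RE-bla cells dosed 16 h with compounds under microsomal activation (HLM and NADPH).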

Assay [9] in a line: p53 small molecule agonists, cell-based qHTS assay with rat liver microsomes: qHTS cell viability counter screen (AID 1963580). Also: nearly all actives have a fitted effect of over 45% in size. In outline:
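Intracellular ATP, by CellTiter-Glo luminescence, defines viability. HCT-116 p53RE-bla cells, 4,000 per well, were compound-treated in the presence of rat liver microsomes and NADPH for 16 h at 37 C.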

Assay [10] is described as follows: p53 small molecule agonists, cell-based qHTS assay: qHTS cell viability counter screen (AID 1963581). Also: nearly all actives have a fitted effect of over 45% in size. A digest of the protocol:
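p53RE-bla HCT-116 cells, compounds added 5 h after plating and incubated 16 h at 37 C. Cytotoxicity measured in the same wells as intracellular ATP by CellTiter-Glo luminescence after 30 min at room temperature.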

Assay [11] in a line: p53 small molecule agonists, cell-based qHTS assay (AID 1963582; active = well fitted activation curve with a large enough effect in the signal ratio in the repeat runs, not every such curve was filed as active; the % refers to the signal ratio). A digest of the protocol:
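p53RE-bla reporter cells, compounds added in DMSO after 5 h plating, incubated 16 h at 37 C. Beta-lactamase read via 2 h room-temperature LiveBLAzer B/G FRET substrate, fluorescence intensity.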

Assay [12] addresses 5-hydroxytryptamine receptor 2A (Homo sapiens) (UniProt P28223). The assay is described as follows: 5-hydroxytryptamine receptor 2A (HTR2A) small molecule antagonists, cell-based qHTS assay (AID 1963586). Also: nearly all actives have a fitted effect of over 45% in size. Also: potency is read from the fitted curve at half-maximal effect. A digest of the protocol:
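Antagonist-mode intracellular calcium assay: DOI (4 nM) added after 5 min compound pre-incubation at room temperature to dye-loaded HTR2A-CHO cells. Fluorescence followed for 3 min, sampled every second.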

Assay [13] shares this target. The assay is described as follows: 5-hydroxytryptamine receptor 2A (HTR2A) small molecule agonists, cell-based qHTS assay (AID 1963587). Also: nearly all actives have a fitted effect of over 30% in size. A digest of the protocol:
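Kinetic calcium-flux fluorescence (2 min, 1 sec intervals) after compound addition in agonist mode. HTR2A-CHO cells were cultured 18 h, then dye-loaded 1 h at 37 C.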

For assay [14], the target named is Muscarinic acetylcholine receptor M1 (Homo sapiens) (UniProt P11229). The assay is described as follows: Cholinergic receptor muscarinic 1 (CHRM1) small molecule antagonists, cell-based qHTS assay (AID 1963588). Also: nearly all actives have a fitted effect of over 40% in size. In outline: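 CHRM1-CHO calcium-flux assay, antagonist mode. Cells were seeded 18 h, dye-loaded 1 h at 37 C and given compound for 5 min at RT, then acetylcholine was added at 50nM. FDSS fluorescence was read 3 min; 15 concentrations, three runs.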
Sequence of Muscarinic acetylcholine receptor M1 (Homo sapiens) (P11229 whole entry, looked up): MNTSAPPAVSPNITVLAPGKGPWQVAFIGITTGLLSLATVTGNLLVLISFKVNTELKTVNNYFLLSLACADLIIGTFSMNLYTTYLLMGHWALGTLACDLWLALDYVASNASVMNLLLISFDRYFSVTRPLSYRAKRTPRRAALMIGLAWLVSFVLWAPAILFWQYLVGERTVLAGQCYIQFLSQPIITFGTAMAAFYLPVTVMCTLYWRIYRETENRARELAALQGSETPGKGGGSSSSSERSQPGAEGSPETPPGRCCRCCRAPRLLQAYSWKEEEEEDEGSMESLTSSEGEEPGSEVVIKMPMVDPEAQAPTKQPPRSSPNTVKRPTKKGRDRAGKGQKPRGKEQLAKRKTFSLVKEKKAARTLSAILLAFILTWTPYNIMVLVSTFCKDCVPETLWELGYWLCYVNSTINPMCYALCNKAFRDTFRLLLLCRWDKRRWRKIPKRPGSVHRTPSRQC

For assay [15] the target is unchanged. The assay is described as follows: Cholinergic receptor muscarinic 1 (CHRM1) small molecule agonists, cell-based qHTS assay (AID 1963589). Also: nearly all actives have a fitted effect of over 35% in size. A digest of the protocol:
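CHO cells stably expressing human CHRM1 were loaded with calcium dye for 1 h at 37 C, then compound was added in agonist mode. Intracellular calcium fluorescence was followed kinetically at 1 s intervals. Fifteen concentrations were tested in three independent runs.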

The target of assay [16] is Beta-2 adrenergic receptor (Homo sapiens) (UniProt P07550). Put plainly: Adrenergic beta2 receptor (ADRB2) small molecule antagonists, cell-based qHTS assay (AID 1963592). Also: series mostly up to about 92 µM; nearly all actives have a fitted effect of over 50% in size. In outline: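 Cells (CHO, stable ADRB2 overexpression) incubated 18-20hr at 37C; compounds added from DMSO; agonist mix (1nM isoproterenol, 100uM IBMX, 25uM Ro-20-1724) added; 0.5hr RT; d2-cAMP and anti-cAMP-cryptate added; 1hr RT; 665/615 nm read.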
Sequence of Beta-2 adrenergic receptor (Homo sapiens) (P07550 whole entry, looked up): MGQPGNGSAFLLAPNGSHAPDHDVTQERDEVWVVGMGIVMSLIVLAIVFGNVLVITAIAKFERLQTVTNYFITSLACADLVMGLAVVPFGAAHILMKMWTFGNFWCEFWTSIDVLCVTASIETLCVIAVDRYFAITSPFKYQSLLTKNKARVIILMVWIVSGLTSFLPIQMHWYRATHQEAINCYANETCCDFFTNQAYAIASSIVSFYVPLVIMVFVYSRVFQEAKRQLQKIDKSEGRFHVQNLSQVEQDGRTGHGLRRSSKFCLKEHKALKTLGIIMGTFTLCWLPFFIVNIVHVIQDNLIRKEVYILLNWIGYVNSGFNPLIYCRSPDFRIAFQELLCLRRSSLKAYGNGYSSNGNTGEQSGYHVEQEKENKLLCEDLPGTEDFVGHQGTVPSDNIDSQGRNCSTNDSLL

Assay [17] has as its target D(2) dopamine receptor (Homo sapiens) (UniProt P14416). The assay is described as follows: Dopamine D2 receptor (DRD2) small molecule agonists, cell-based qHTS assay (AID 1963594). Also: nearly all actives have a fitted effect of over 35% in size. In outline: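 cAMP accumulation in DRD2-HEK293 cells measured by HTRF after 1 h detection; compounds added 10 min before NKH477 (200nM […]) forskolin-analogue stimulation, 30 min at room temperature, with Ro20-1724 present at 0.1 mM final.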

Assay [18] has the same target. The assay is described as follows: Dopamine D2 receptor (DRD2) small molecule antagonists, cell-based qHTS assay (AID 1963595; active = well fitted inhibition curve with a large enough effect in the signal ratio in the repeat runs, with a control signal flat; the % refers to the signal ratio). A digest of the protocol:
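Antagonism was scored as restored cAMP in HEK293-DRD2 cells. These cells were stimulated with 200 nM NKH477 and 12 nM quinpirole for 30 min at room temperature, in the presence of 0.1 mM Ro20-1724.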

Assay [19] is described as follows: cAMP Responsive Elements (CRE) small molecule antagonists, cell-based qHTS assay (AID 1963591; active = well fitted inhibition curve with a large enough effect in the signal ratio in the repeat runs, not every such curve was filed as active; the % refers to the signal ratio). A digest of the protocol:
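CRE-bla HEK293T cells plated 18 h, then given compound plus NKH477 at 0.25 uM final for 3 h at 37C. Beta-lactamase reporter read with LiveBLAzer B/G FRET substrate after 2 h at room temperature.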

The structures appear in SMILES notation. Records with an inconclusive call do not appear. Calls of active or inactive are those of the source. Unless noted, calls follow the shape of the full dose curve.

Sequence of Gonadotropin-releasing hormone receptor (Homo sapiens) (P30968 whole entry, looked up): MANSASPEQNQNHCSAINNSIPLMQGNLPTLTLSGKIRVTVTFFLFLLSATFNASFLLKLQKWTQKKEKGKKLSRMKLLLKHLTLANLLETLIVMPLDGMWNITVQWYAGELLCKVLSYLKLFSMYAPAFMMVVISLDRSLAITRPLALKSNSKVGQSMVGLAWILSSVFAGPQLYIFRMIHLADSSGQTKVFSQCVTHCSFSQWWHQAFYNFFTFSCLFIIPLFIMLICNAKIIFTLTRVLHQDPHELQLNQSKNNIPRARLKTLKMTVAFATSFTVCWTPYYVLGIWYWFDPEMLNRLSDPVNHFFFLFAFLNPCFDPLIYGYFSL
Sequence of 5-hydroxytryptamine receptor 2A (Homo sapiens) (P28223 whole entry, looked up): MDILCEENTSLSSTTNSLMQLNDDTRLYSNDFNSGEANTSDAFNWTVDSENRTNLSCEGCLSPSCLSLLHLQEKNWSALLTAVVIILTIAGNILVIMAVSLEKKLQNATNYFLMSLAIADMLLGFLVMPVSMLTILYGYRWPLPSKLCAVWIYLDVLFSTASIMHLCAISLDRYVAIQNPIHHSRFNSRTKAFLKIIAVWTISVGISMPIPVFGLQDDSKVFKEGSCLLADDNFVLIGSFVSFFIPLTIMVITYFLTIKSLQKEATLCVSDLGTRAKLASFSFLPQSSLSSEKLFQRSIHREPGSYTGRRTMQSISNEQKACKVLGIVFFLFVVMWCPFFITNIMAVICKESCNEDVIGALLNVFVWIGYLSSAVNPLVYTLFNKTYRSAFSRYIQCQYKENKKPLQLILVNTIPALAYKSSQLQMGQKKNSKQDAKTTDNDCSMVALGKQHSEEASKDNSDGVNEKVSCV
Sequence of D(2) dopamine receptor (Homo sapiens) (P14416 whole entry, looked up): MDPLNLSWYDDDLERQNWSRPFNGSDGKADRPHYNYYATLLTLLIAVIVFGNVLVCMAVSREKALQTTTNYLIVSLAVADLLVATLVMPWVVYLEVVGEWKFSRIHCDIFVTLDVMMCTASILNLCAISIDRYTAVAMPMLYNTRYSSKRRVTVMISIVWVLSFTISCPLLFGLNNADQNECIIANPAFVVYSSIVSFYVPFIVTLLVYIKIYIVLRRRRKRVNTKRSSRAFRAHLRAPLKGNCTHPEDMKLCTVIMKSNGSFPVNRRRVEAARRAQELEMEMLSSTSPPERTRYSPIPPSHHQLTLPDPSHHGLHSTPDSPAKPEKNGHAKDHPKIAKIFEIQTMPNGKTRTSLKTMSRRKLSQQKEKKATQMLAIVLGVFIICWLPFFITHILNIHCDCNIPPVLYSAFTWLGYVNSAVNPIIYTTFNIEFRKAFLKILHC

For `CCCCc1ccc2c(n1)[C@@H](c1ccc(OC)cc1C[C@H](C)C(=O)O)[C@H](C(=O)O)[C@H]2c1ccc2c(c1)OCO2`, the Potency result in [1], in assay [2], in [3], in assay [6], in assay [7] and in assay [8] was “inactive” in each case. Besides, the Potency result in [9], in assay [10], in assay [11], in assay [12], in [13] and in assay [14] was “inactive” in each case. Besides, the Potency entry in [15], in assay [16], in [17] and in [18] was “inactive” throughout. The outcome in assay [4] and in [5] was inactive.
Turning to `CC(C)OC(=O)C(C(=O)OC(C)C)=C1SC=CS1`, the Potency entry in [1], in [2], in assay [3], in [6], in assay [7] and in [8] was “inactive” in each case. Moreover, the Potency entry in [9], in assay [10], in assay [11], in [12], in assay [13] and in assay [14] was “inactive” each time. The Potency result in assay [15], in [16], in assay [17] and in assay [18] was “inactive” throughout. The result in assay [4] and in assay [5] was inactive.
As to `CCCC(=O)C(CC)Sc1ccoc1C` (stereo unspecified), the Potency entry in assay [1], in assay [2], in [3], in assay [6], in assay [7] and in assay [8] was “inactive” throughout. Also, the Potency result in [9], in assay [10], in [11], in assay [12], in assay [13] and in assay [14] was “inactive” throughout. The Potency entry in [15], in [19], in [16] and in assay [18] was “inactive” in each case. Moreover, the outcome in assay [4] and in [5] was inactive.
As for `CCCC(C)c1ccccc1O` (stereo unspecified), the Potency result in [1], in assay [2], in assay [3], in [6], in [7] and in assay [8] was “inactive” each time. Moreover, the Potency entry in [9], in [10], in assay [11], in [12], in assay [13] and in assay [14] was “inactive” each time. For the same compound, the Potency result in assay [15], in [16], in assay [17] and in assay [18] was “inactive” in each case. Besides, the result in assay [4] and in assay [5] was inactive.
As for `CC(C)OC(=O)C(C)N(C(=O)c1ccccc1)c1ccc(F)c(Cl)c1` (stereo unspecified), the Potency entry in [1], in assay [2], in assay [3], in assay [6], in assay [7] and in assay [8] was “inactive” in each case. In addition, the Potency result in assay [9], in [10], in [11], in assay [12], in [13] and in assay [14] was “inactive” in each case. Further, the Potency entry in assay [15], in assay [16], in assay [17] and in assay [18] was “inactive” each time. The result in assay [4] and in assay [5] was inactive.
`CC(C)(C)c1cc(CCC(=O)NCCCCCCNC(=O)CCc2cc(C(C)(C)C)c(O)c(C(C)(C)C)c2)cc(C(C)(C)C)c1O`: the Potency entry in [1], in [2], in [3], in [6], in [7] and in [8] was “inactive” each time. Also, the Potency result in assay [9], in [10], in [11], in [12], in [13] and in assay [14] was “inactive” each time. Further, the Potency entry in assay [15], in [16], in assay [17] and in assay [18] was “inactive” in each case. In addition, the result in assay [4] and in [5] was inactive.
As for `Cc1ccc(S)cc1`, the Potency entry in assay [1], in assay [3], in [6], in assay [7], in assay [8] and in [9] was “inactive” each time. Besides, the Potency result in assay [10], in assay [11], in [13], in assay [14], in assay [15] and in assay [16] was “inactive” each time. Further, the Potency result in assay [17] and in [18] was “inactive” throughout. The Potency in [2] is 24.3 µM (active); in [12], 42.1 µM (active). The outcome in [4] and in [5] was inactive.
